We go through 24 compounds from PubChem BioAssay (Tox21).

Values joined by “and” are separate entries in the source; they are usually repeats but may differ in a detail not shown here. Equal entries are not always repeated. Results filed as inconclusive are left out. Some compounds were tested as several samples or in several runs, with calls that do not always agree. Active and inactive are the calls of the source. Unless noted, calls follow the shape of the dose curve; as a rule, active = well fitted curve in the direction sought with a large enough effect in the repeat runs; inconclusive = weak or mixed curves; inactive = no such curve, though single readings can be large; an effect the other way counts as inactive or inconclusive.

The nature of test [1]: qHTS assay to identify small molecule antagonists of the estrogen receptor alpha (ER-alpha) signaling pathway using the BG1 cell line in the presence of 0.1 nM 17-beta-estradiol - cell viability counter screen (AID 1259241). Also: nearly all actives have a fitted effect of over 40% in size. Also: potency is read from the fitted curve at half-maximal effect. Put shortly: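 CellTiter-Fluor read (30 min, 37C) on ER-alpha/ERE-luc VM7Luc4E2 cells; 22 hr compound treatment; agonist 0.1 nM E2 final; same-well multiplex.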
For orientation: qHTS replaces the single test concentration by a dilution series.

Test [2] can be described thus: qHTS assay to identify small molecule antagonists of the androgen receptor (AR) signaling pathway using the MDA cell line in the presence of 0.5 nM R1881 - cell viability counter screen (AID 1259242). Also: nearly all actives have a fitted effect of over 45% in size. Also: potency is read from the fitted curve at half-maximal effect. Put shortly:
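MDA-kb2 cells (human breast carcinoma, stably carrying MMTV-luciferase reporter) were exposed to compounds with 0.5 nM R1881 (final) for 16 hr at 37C, 0% CO2; viability then read as live-cell protease fluorescence (CellTiter-Fluor, 30 min) in the same wells.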

Test [3] has as its target Androgen receptor (Homo sapiens) (UniProt P10275). Put plainly: qHTS assay to identify small molecule antagonists of the androgen receptor (AR) signaling pathway using the MDA cell line in the presence of 0.5 nM R1881 (AID 1259243). Also: nearly all actives have a fitted effect of over 50% in size. Also: potency is read from the fitted curve at half-maximal effect. A digest of the protocol: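 MDA-kb2 human breast carcinoma cells carrying an MMTV-luciferase reporter (AR- and GR-responsive) were plated, rested 5 hr at 37C, dosed with compounds, then stimulated with 0.5 nM R1881 (final) for 16 hr; luminescence was read after ONE-Glo.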

For test [4], the target named is Estrogen receptor (Homo sapiens) (UniProt P03372). The experiment in a line: qHTS assay to identify small molecule antagonists of the estrogen receptor alpha (ER-alpha) signaling pathway using the BG1 cell line in the presence of 0.1 nM 17-beta-estradiol (AID 1259244). Also: nearly all actives have a fitted effect of over 50% in size. Also: potency is read from the fitted curve at half-maximal effect. A digest of the protocol: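 VM7Luc4E2 cells (endogenous full-length ER-alpha, stable 4xERE-luciferase) were grown 5 days in phenol red-free medium with charcoal-stripped FBS, then exposed 22 h at 37C to compounds plus 0.1 nM (final) 17beta-estradiol; ONE-Glo luminescence read-out.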
Sequence of Estrogen receptor (Homo sapiens) (P03372 whole entry, looked up): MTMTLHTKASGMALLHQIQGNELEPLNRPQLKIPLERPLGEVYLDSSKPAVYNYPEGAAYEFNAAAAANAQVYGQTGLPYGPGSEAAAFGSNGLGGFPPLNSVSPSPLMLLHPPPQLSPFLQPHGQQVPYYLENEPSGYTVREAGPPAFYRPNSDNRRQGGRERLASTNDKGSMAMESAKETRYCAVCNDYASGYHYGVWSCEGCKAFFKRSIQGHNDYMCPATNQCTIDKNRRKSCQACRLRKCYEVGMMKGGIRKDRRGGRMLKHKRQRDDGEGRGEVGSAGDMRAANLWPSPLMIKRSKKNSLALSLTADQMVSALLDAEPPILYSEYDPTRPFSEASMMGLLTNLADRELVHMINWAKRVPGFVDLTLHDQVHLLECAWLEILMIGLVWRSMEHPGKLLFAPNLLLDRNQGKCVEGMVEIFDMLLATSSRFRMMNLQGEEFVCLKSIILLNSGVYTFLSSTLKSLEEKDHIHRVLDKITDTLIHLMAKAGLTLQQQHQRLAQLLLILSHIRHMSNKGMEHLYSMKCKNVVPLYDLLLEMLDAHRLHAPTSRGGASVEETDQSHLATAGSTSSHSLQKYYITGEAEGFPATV

A short description of test [5]: qHTS assay to identify small molecule HDAC inhibitors - cell viability counter screen (AID 1259365). Also: nearly all actives have a fitted effect of over 50% in size. Also: potency is read from the fitted curve at half-maximal effect. As to activity change, negative = cytotoxicity: series mostly up to about 92 µM. A digest of the protocol:
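To flag cytotoxic hits, 1,500 wild-type HCT-116 cells per well, plated the day before, receive test compounds for 2hr at 37 C before CellTiter-Glo reagent and a luminescence read.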

Test [6] in a line: qHTS assay to identify small molecule agonists of the sonic hedgehog signaling (Shh) pathway (AID 1259368; calls by dose curve; also: series mostly up to about 92 µM; nearly all actives have a fitted effect of over 15% in size). Put shortly:
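NIH/3T3-derived 3T3Gli1-Luc cells carrying a stably integrated Gli1 response element–firefly luciferase reporter were plated, left 4 hr at 37 C, then given compounds in DMSO for 24 hr. Luminescence was read 30 min after adding luciferase reagent.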

A short description of test [7]: qHTS assay to identify small molecule agonists of the sonic hedgehog signaling (Shh) pathway - cell viability counter screen (AID 1259366). Also: nearly all actives have a fitted effect of over 50% in size. Also: potency is read from the fitted curve at half-maximal effect. A digest of the protocol: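 Fluorescence from CellTiter-Fluor reports live cells in this counter screen. NIH/3T3-derived Gli1-Luc reporter cells receive test compounds for 24hr at 37C; reagent goes in at 23hr.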
The nature of test [8]: qHTS assay to identify small molecule antagonists of the sonic hedgehog signaling (Shh) pathway - cell viability counter screen (AID 1259367). Also: nearly all actives have a fitted effect of over 55% in size. Also: potency is read from the fitted curve at half-maximal effect. Put shortly: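 After a 4 hr settling period, 3T3 Gli1-Luc cells were treated with DMSO-dissolved chemicals and conditioned medium, kept 24 hr at 37C in 5% CO2, and assayed for viability by CellTiter-Fluor fluorescence following 1 hr reagent incubation.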

The nature of test [9]: qHTS assay to identify small molecule HDAC inhibitors (AID 1259364). Also: nearly all actives have a fitted effect of over 45% in size. Also: potency is read from the fitted curve at half-maximal effect. As to activity change, negative = inhibition: top concentration of the series differs between compounds. A digest of the protocol: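 Wild-type HCT-116 cells were plated overnight, exposed to compounds for 2 h at 37 °C, then given HDAC-Glo class I/II luminogenic reagent for 30 min at room temperature before luminescence was read.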
Test [10] can be described thus: qHTS assay to identify small molecule phospholipidosis (PLD) inducers (AID 1259344; active = well fitted curve in the direction sought with a large enough effect; an effect the other way counts as inactive or inconclusive). Put shortly: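 HepG2 cells grown on collagen I take up LipidTOX Red while exposed to compound for 24 h; after fixation they are imaged at 20x and pit metrics are extracted.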
% is scaled to controls: 0 for no effect and ±100 for the full control effect.

Sequence of Androgen receptor (Homo sapiens) (P10275 whole entry, looked up): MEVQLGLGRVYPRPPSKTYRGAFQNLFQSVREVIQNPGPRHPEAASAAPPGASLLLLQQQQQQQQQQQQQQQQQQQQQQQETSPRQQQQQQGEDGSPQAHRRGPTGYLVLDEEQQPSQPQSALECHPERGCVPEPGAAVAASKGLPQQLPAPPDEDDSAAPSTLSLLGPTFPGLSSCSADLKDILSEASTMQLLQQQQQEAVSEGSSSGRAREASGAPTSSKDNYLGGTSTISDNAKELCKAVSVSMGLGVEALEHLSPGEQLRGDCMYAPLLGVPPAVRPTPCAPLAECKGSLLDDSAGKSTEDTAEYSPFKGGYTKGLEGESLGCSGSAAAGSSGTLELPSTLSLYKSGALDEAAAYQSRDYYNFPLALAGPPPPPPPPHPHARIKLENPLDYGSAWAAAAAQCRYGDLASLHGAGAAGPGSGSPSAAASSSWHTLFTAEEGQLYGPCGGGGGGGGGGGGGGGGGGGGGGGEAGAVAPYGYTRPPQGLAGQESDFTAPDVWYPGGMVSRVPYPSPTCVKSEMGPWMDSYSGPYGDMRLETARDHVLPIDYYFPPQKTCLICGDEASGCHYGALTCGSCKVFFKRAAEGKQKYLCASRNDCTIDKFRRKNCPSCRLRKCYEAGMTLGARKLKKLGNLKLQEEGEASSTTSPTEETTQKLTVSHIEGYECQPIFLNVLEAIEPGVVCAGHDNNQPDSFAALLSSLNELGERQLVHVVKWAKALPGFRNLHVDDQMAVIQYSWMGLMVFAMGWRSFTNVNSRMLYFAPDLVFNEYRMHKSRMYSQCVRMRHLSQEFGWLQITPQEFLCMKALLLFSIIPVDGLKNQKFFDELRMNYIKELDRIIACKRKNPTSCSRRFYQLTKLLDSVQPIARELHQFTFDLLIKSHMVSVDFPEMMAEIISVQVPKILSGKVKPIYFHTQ

Regarding `Nc1cc(Cl)c(O)c(Cl)c1`, the Potency entry in test [1], in test [2], in test [3], in test [4], in [5] and in test [6] was “inactive” throughout.
Turning to `NC(=O)c1cccc([N+](=O)[O-])c1`, the Potency entry in test [1], in test [2], in test [3], in test [4], in [5] and in test [7] was “inactive” throughout. For the same compound, the Potency entry in test [8] and in test [6] was “inactive” each time.
Consider `c1ccsc1`, for which the Potency result in test [1], in test [2], in test [3], in test [4], in test [9] and in [5] was “inactive” in each case. Moreover, the Potency result in test [7], in test [8] and in test [6] was “inactive” throughout.
Consider `CN(C)c1ccc(C(=C2C=CC(=[N+](C)C)C=C2)c2ccc(N(C)C)cc2)cc1`, for which the Potency is 8.59 µM (active) and 6.86 µM (active) and 5.31 µM (active) in [1]; 7.66 µM (active) and 6.86 µM (active) and 3.35 µM (active) in test [2]; 1.53 µM (active) and 3.44 µM (active) and 1.88 µM (active) in test [3]; 1.71 µM (active) and 3.86 µM (active) and 3.35 µM (active) in test [4]; 9.64 µM (active) and 8.63 µM (active) and 11.9 µM (active) in test [9]; 13.6 µM (active) and 27.3 µM (active) and 11.9 µM (active) in test [5]. Moreover, the Potency in [7] was 9.64 µM (active) and 30.6 µM (active) and 13.3 µM (active); in test [8], 9.64 µM (active) and 30.6 µM (active) and 10.6 µM (active). The Potency entry in test [10] and in [6] was “inactive” in each case.
As for `Cc1c2ccccc2c(C)c2c1ccc1ccccc12`, the Potency result in test [1], in test [9], in [5] and in test [6] was “inactive” each time. Further, the Potency result was “inactive and 61.1 µM (active)” in test [2]; 48.1 µM (active) and 27.3 µM (active) in test [3]; “inactive and 4.33 µM (active)” in test [4]; “inactive and 61.1 µM (active)” in test [8].
On to `Cc1c(F)c(N2CCNC(C)C2)cc2c1c(=O)c(C(=O)O)cn2C1CC1` (centres undefined), for which the Potency entry in test [1], in [2], in test [4], in test [10], in test [9] and in test [5] was “inactive” throughout. The Potency entry in test [7], in test [8] and in test [6] was “inactive” in each case.
In the case of `O[C@@H]([C@H](O)[C@H](O)CBr)[C@H](O)CBr`, the Potency result in test [1], in [2], in test [4], in test [10], in [9] and in test [5] was “inactive” in each case. Besides, the Potency entry in [7], in test [8] and in test [6] was “inactive” each time.
With `CCC(CC)(CC(=O)Nc1cccc(/C=C/c2nc(C3CCC3)cs2)c1)C(=O)O`, the Potency result in test [1], in test [2], in test [4], in test [10], in test [9] and in test [5] was “inactive” in each case. Also, the Potency result in test [7], in test [8] and in test [6] was “inactive” in each case.
With `Cc1cc(=O)oc2cc(O)cc(O)c12`, the Potency entry in test [1], in [2], in test [3], in [9], in test [8] and in test [6] was “inactive” each time.
Regarding `CCOc1ccc2ccccc2c1C(=O)N[C@@H]1C(=O)N2[C@@H]1SC(C)(C)[C@@H]2C(=O)O`, the Potency result in test [1], in test [2], in test [3], in test [4], in test [10] and in test [9] was “inactive” throughout. The Potency result in test [5], in [7], in test [8] and in test [6] was “inactive” each time.
In the case of `Cc1ccc(C)cc1`, the Potency entry in test [1], in test [2], in test [3], in test [4], in test [9] and in [5] was “inactive” throughout. For the same compound, the Potency entry in test [7], in test [8] and in [6] was “inactive” each time.
As for `FC(F)(F)c1cccc(Cl)c1`, the Potency result in test [1], in test [2], in test [3], in [9], in [5] and in [8] was “inactive” each time. Further, the Potency entry in [6] is “inactive”.
For `CC(=O)c1ccc(C(C)=O)cc1`, the Potency entry in test [1], in [2], in [3], in test [9], in test [5] and in test [8] was “inactive” each time. Besides, the Potency entry in test [6] is “inactive”.
With `O=C1CCc2cc(OCCCCc3nnnn3C3CCCCC3)ccc2N1`, the Potency result in test [1], in [2], in test [10], in [9], in test [5] and in test [7] was “inactive” throughout. For the same compound, the Potency result in test [8] and in test [6] was “inactive” each time. The Potency in [4] is 21.1 µM (active).
Consider `CCOC(=O)NNc1ccc(N(CC)CC(C)O)nn1` (centres undefined), for which the Potency result in test [1], in [2], in [4], in test [9], in test [5] and in test [7] was “inactive” throughout. The Potency result in test [8] and in test [6] was “inactive” each time. In addition, the PLD induction in test [10] is -4.24% [at 7.66 µM] (inactive).
For the compound `Cc1cc(C(C)(C)C)cc(C)c1CC1=NCCN1`, the Potency result in test [1], in test [2], in [4], in test [10], in test [5] and in [7] was “inactive” in each case. Also, the Potency result in [8] and in [6] was “inactive” throughout.
In the case of `C=CC(=O)OCCOC(=O)C=C`, the Potency result in test [1], in [2], in [4], in test [9], in test [5] and in test [8] was “inactive” in each case. Besides, the Potency entry in test [6] is “inactive”.
With `O=C1CCCCCCCCCCCCCCCO1`, the Potency entry in test [1], in test [2], in [4], in [9], in test [5] and in test [7] was “inactive” each time. Besides, the Potency result in test [8] and in [6] was “inactive” each time.
For `CC(C)(C)CC(C)(C)c1ccc(Nc2ccc(C(C)(C)CC(C)(C)C)cc2)cc1`, the activity change, negative = cytotoxicity in test [1] is 4% [at 8.39 µM] (inactive); in test [5], 2.64% [at 8.39 µM] (inactive). Besides, the viability change, negative = cytotoxic was 0.0791% [at 8.39 µM] (inactive) in test [2], 3.57% [at 8.39 µM] (inactive) in test [7] and -1.41% [at 8.39 µM] (inactive) in [8]. Further, the activity change, negative = inhibition in test [4] was -17.9% [at 8.39 µM] (inactive); in test [9], -1.65% [at 8.39 µM] (inactive). Moreover, the activity change in test [6] is -0.648% [at 8.39 µM, stronger effect = higher value] (inactive).
Take `O=C(O)c1cccc(C(F)(F)F)c1`: the Potency result in test [1], in test [2], in [4], in test [9], in [5] and in test [7] was “inactive” each time. Moreover, the Potency result in test [8] and in test [6] was “inactive” in each case.
With `COC(=O)c1ccccc1C`, the Potency result in test [1], in [2], in test [4], in [9], in test [5] and in [8] was “inactive” throughout. Besides, in test [6], the Potency entry was “inactive”.
With `CC(C)CCOC(=O)/C=C/c1ccccc1`, the Potency result in [1], in test [2], in test [4], in test [5], in test [7] and in test [8] was “inactive” in each case. The Potency result in test [6] was “inactive”.
For `C=Cc1cccc(C)c1`, the Potency entry in test [1], in [2], in test [4], in test [9], in test [5] and in test [7] was “inactive” in each case. Further, the Potency entry in test [8] and in test [6] was “inactive” each time.
In the case of `CCCCCCCC/C=C\CCCCCCCCN`, the Potency result in test [1], in test [2], in [4], in test [10], in test [5] and in test [7] was “inactive” throughout. The Potency entry in test [8] and in [6] was “inactive” throughout.
